Experimental findings from PubChem BioAssay (NCI) are described below.

Among the test systems are T-47D breast; BT-549 breast; MDA-MB-435 melanoma; SW-620 colon; MCF7 breast; HCT-116 colon; HCC-2998 colon; KM12 colon.
Common to all, as to assay: NCI-60 one-dose screen, 48 h (100 = growth as untreated, 0 = no growth, -100 = all killed)
Common to all, as to conditions: 10 µM unless noted

The structures appear in SMILES notation. This is part of a sample that, as a whole, favours compounds with a hit. Of some 83,000 tested, about 20% had one in any assay.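 Values shown are percent growth following 48 h exposure of cells in 96-well plates to a single concentration of compound; below 10 was considered active.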 Values without a mark were called inactive. Activity calls are given as the source filed them.

Regarding `NS(=O)(=O)c1ccc(Cn2c(SCC(=O)N/N=C/c3ccccc3O)nc3ccccc3c2=O)cc1`, the growth in the assay on T-47D breast was 33.3%; with BT-549 breast it was 56.1%; in the assay with MDA-MB-435 melanoma, 71.7%; in the assay with SW-620 colon, 60.4%; in the assay on MCF7 breast, 50%; in the assay with HCT-116 colon, 42.7%. Further, the results for the growth in the assay with HCC-2998 colon and with KM12 colon were 50.7% and 39.2%, respectively.

Consider `COc1ccc(/C=C2\Oc3cc(OCCCN4CCCCC4)ccc3C2=O)cc1OC`, for which the growth is 97.8% in the assay on T-47D breast; 83.9% in the assay with BT-549 breast; 100% with MDA-MB-435 melanoma; 85% in the assay on SW-620 colon; 85.9% in the assay on MCF7 breast; 76% with HCT-116 colon. Besides, the growth with HCC-2998 colon is 108%; in the assay on KM12 colon, 93.6%.

In the case of `COc1cccc(-c2nc3occn3c2-c2ccnc(NCCCNS(=O)(=O)c3ccc(C(F)(F)F)cc3)n2)c1`, the growth was 39.1% in the assay on T-47D breast; 93.4% in the assay on BT-549 breast; 76.3% in the assay with MDA-MB-435 melanoma; 124% in the assay with SW-620 colon; 79.8% in the assay with MCF7 breast; 83.9% in the assay with HCT-116 colon. The growth with HCC-2998 colon was 124%; in the assay on KM12 colon it was 91.5%.

Consider `COc1cc2oc(-c3cccc(C(=O)Nc4ccc(Br)cc4)c3)cc(=O)c2c(OC)c1OC`, for which the growth is 36% with T-47D breast; 45.8% with BT-549 breast; 65.6% with MDA-MB-435 melanoma; 94.6% in the assay on SW-620 colon; 78.1% in the assay on MCF7 breast; 45.6% in the assay with HCT-116 colon. Moreover, the growth in the assay with HCC-2998 colon was 81.9%; in the assay with KM12 colon, 46.6%.

As to `CCOC(=O)Oc1c(OC)cc(C(=O)c2ccc(OC)c(O)c2OC)cc1OC`, the growth is 43.8% in the assay with T-47D breast; 40.1% with BT-549 breast; -47.4% (active) in the assay with MDA-MB-435 melanoma; 20.5% in the assay on SW-620 colon; 19.5% in the assay on MCF7 breast; 9.57% (active) in the assay with HCT-116 colon. In addition, the growth was 39.7% with HCC-2998 colon and 25.7% in the assay on KM12 colon.

With `O=C1c2ccc3c4c(ccc(c24)C(=O)N1CCCNCc1ccccc1Cl)C(=O)N(CCCNCc1ccccc1Cl)C3=O`, the growth in the assay on T-47D breast was -25.5% (active); in the assay on BT-549 breast, -69% (active); with MDA-MB-435 melanoma, -43.7% (active); with SW-620 colon, -82.7% (active); with MCF7 breast, -78.2% (active); in the assay on HCT-116 colon, -6.85% (active). Moreover, the figures for the growth in the assay with HCC-2998 colon and in the assay with KM12 colon were -85.5% (active) and -72.5% (active), respectively.

As to `CC1(C)c2[nH]c3ccccc3c2C[C@]2(C)[C@H]3C(=O)C=C4[C@@H]5C[C@@](C)(C(N)=O)CC[C@]5(C)CC[C@@]4(C)[C@]3(C)CC[C@@H]12`, the growth with T-47D breast is 20.3%; with BT-549 breast it was 70.7%; in the assay on MDA-MB-435 melanoma, 83.6%; in the assay with SW-620 colon, 79.4%; in the assay on MCF7 breast, 35.3%; with HCT-116 colon, 46.3%. Besides, the growth in the assay on HCC-2998 colon was 79.2%; with KM12 colon, 67.5%.

`C#Cc1cccc(NC(=O)c2cccc(NC(=O)CCl)c2)c1`: the growth in the assay on T-47D breast was 25% [8.25 µM]; in the assay with BT-549 breast it was -43.5% [8.25 µM] (active); in the assay on MDA-MB-435 melanoma, -13.2% [8.25 µM] (active); in the assay with SW-620 colon, -74.2% [8.25 µM] (active); in the assay with MCF7 breast, 3.07% [8.25 µM] (active); in the assay with HCT-116 colon, -20.3% [8.25 µM] (active). For the same compound, the growth in the assay on HCC-2998 colon is 74.3% [8.25 µM]; in the assay on KM12 colon, 16.8% [8.25 µM].

As to `COc1ccc(C(=O)Cn2c(C(=O)c3ccccc3)nc3ccccc32)cc1`, the growth in the assay on T-47D breast was 38.1%; with BT-549 breast, 51.7%; in the assay on MDA-MB-435 melanoma, -43.3% (active); in the assay with SW-620 colon it was 10.6%; in the assay with MCF7 breast, 17.5%; in the assay with HCT-116 colon, 15.7%. Besides, the values for the growth in the assay with HCC-2998 colon and in the assay on KM12 colon were 26.5% and 20.4%, respectively.

For `O=S(=O)(Nc1ccc(-n2cnc3cc(-c4ccc(O)cc4)ccc32)cc1)c1ccccc1`, the growth in the assay with T-47D breast is 9.89% (active); with BT-549 breast, 94.3%; with MDA-MB-435 melanoma, 98.5%; with SW-620 colon it was 109%; with MCF7 breast it was 87.9%; in the assay on HCT-116 colon it was 90.3%. Besides, the growth was 115% in the assay with HCC-2998 colon and 54.6% in the assay on KM12 colon.

Take `N#C/C(=C\c1ccc(C(F)(F)F)cc1)c1cc2ccccc2[nH]1`: the growth with T-47D breast is 89.8%; with BT-549 breast, 94.1%; in the assay on MDA-MB-435 melanoma it was 97.1%; in the assay with SW-620 colon it was 100%; in the assay on MCF7 breast it was 77.4%; in the assay on HCT-116 colon, 94.9%. Also, the growth in the assay on HCC-2998 colon is 116%; in the assay on KM12 colon, 97.7%.

Turning to `O=C(c1ccccc1)N1N=C(c2ccc(-n3ccc(C(F)(F)F)n3)c(F)c2)CC1c1ccc[nH]1` (stereo not given), the growth was 90.6% in the assay with T-47D breast; 110% in the assay with BT-549 breast; 102% with MDA-MB-435 melanoma; 108% in the assay with SW-620 colon; 96.4% with MCF7 breast; 105% in the assay on HCT-116 colon. Besides, the values for the growth in the assay on HCC-2998 colon and with KM12 colon were 112% and 104%, respectively.

As to `COc1ccc(C(=O)c2nc3ccccc3n2CC(=O)c2ccc(F)cc2)cc1`, the growth with T-47D breast was 91.6%; with BT-549 breast, 93.2%; in the assay with MDA-MB-435 melanoma it was -16.4% (active); with SW-620 colon, 46%; in the assay with MCF7 breast, 62.9%; in the assay with HCT-116 colon, 89.5%. The values for the growth in the assay on HCC-2998 colon and with KM12 colon were 65.3% and 56.2%, respectively.

For `CCCOc1ccc(/C=N/Nc2cc(C)nc3ccc(Br)cc23)cc1`, the growth is 96.4% with T-47D breast; 99.3% with BT-549 breast; 85.8% in the assay on MDA-MB-435 melanoma; 6.14% (active) with SW-620 colon; 37.3% in the assay with MCF7 breast; 26.6% in the assay on HCT-116 colon. Also, the growth in the assay with HCC-2998 colon was 57.3%; in the assay on KM12 colon, 76.2%.

As to `COc1ccc(C(=O)Nc2cccc(C3CCc4c(cc(OC)c(OC)c4OC)O3)c2)cc1` (stereo not given), the growth with T-47D breast was 15.8%; in the assay on BT-549 breast, 40.9%; in the assay with MDA-MB-435 melanoma, -14.9% (active); in the assay on SW-620 colon, 28.8%; in the assay on MCF7 breast, 33.1%; in the assay on HCT-116 colon, 23.1%. For the same compound, the growth with HCC-2998 colon is 80.1%; in the assay with KM12 colon, 29.4%.
